Data on 37 compounds can be found in PubChem BioAssay (NCI).

Where “and” joins values, the source holds several entries; their conditions need not be identical. Equal entries are not always repeated. Compounds without any hit were thinned out: in the full panel of roughly 79,000, 15% have a hit. A number with no mark means an inactive call. Calls of active or inactive are those of the source. Rule as the data show it: active = growth inhibition above about 70%; inactive = the rest.

A short description of experiment [1]: NCI Yeast Anticancer Drug Screen. Data for the rad50 strain (AID 155).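 Also: 0% = growth of vehicle-only cultures of the same strain.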 To be noted: S. cerevisiae rad50 strain growth inhibition; at 50.0 µM; stronger effect = higher value. The gist of the method: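 Cells are treated with compound, grown, and their growth is then scored against vehicle-only cultures of the same repair-deficient yeast strain.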
Experiment [2] can be described thus: NCI Yeast Anticancer Drug Screen. Data for the mec2-1 strain (AID 157). The following applies: S. cerevisiae mec2-1 strain, at 50.0 µM, stronger effect = higher value. The procedure, abridged: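 Test agents were screened against the mec2-1 yeast strain, with defined DNA repair or cell cycle alteration. Growth was scored as inhibition against vehicle-only controls.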
A short description of experiment [3]: NCI Yeast Anticancer Drug Screen. Data for the sgs1 mgt1 strain (AID 161).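 Also: 0% = growth of cultures given vehicle only.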 The following applies: S. cerevisiae sgs1 mgt1 strain, at 50.0 µM, stronger effect = higher value. The procedure, abridged: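 Genetically altered yeast, compound exposure, growth inhibition relative to vehicle.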
Experiment [4] can be described thus: NCI Yeast Anticancer Drug Screen. Data for the cln2 rad14 strain (AID 165).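 Also: 0% = growth equal to vehicle treated cultures.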 The following applies: S. cerevisiae cln2 rad14 strain, at 50.0 µM, stronger effect = higher value. The procedure, abridged: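 Growth of compound-exposed yeast (cln2 rad14 genotype) measured and expressed as inhibition relative to vehicle.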
The nature of experiment [5]: NCI Yeast Anticancer Drug Screen. Data for the bub3 strain (AID 167). The following applies: S. cerevisiae bub3 mutant strain, at 50.0 µM, stronger effect = higher value. The procedure, abridged: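 Part of a panel of yeast mutants defective in DNA damage repair or cell cycle regulation. Each strain is grown with compound, and inhibition is calculated relative to solvent-treated cultures.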

Experiment [6] can be described thus: NCI Yeast Anticancer Drug Screen. Data for the mlh1 rad18 strain (AID 175). To be noted: S. cerevisiae mlh1 rad18 strain growth inhibition; at 50.0 µM; stronger effect = higher value. The gist of the method: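 In this whole-cell yeast screen, a strain with altered DNA damage repair is challenged with compound, and its growth is measured against matched vehicle-treated controls.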

For the compound `CC(N)C(=O)O` (configuration not stated), the growth inhibition in experiment [1] is 17.9% and -7.45%; in experiment [2], -43.1% and -5.4%; in experiment [3], 8.7% and -25.4%; in experiment [4] it was 5.8% and 12.2%; in experiment [5] it was 7.65% and -26.8%; in experiment [6], 8.2% and -9.2%.

With `C=CP(=O)(OCCCl)OCCCl`, the growth inhibition in experiment [1] was 24.5%; in experiment [2] it was -0.7%; in experiment [3] it was 2.3%; in experiment [4] it was 18.1%; in experiment [5] it was -1.6%; in experiment [6], 12.9%.

Turning to `CC[C@H]1CN2CCc3c([nH]c4ccccc34)[C@@H]2C[C@@H]1/C(=C/OC)C(=O)OC` (tested in a mixture with another compound), the growth inhibition in experiment [1] is -23.2%; in experiment [2] it was -25.6%; in experiment [3], -24.6%; in experiment [4], 3.6%; in experiment [5], -32.9%; in experiment [6], -13.9%.

With `CC1(C)CC(O)CC(C)(C)N1O`, the growth inhibition in experiment [1] was 21.8%; in experiment [2], 15.8%; in experiment [3], 37%; in experiment [4], 22.2%; in experiment [5], 20.2%; in experiment [6] it was 16.4%.

On to `O=C(O)CCCC1CCCCC1.[Ni]`, for which the growth inhibition in experiment [1] is -6.95%; in experiment [2] it was 14.8%; in experiment [3], -2.1%; in experiment [4], 16%; in experiment [5] it was -10.8%; in experiment [6], -18.6%.

Turning to `CN(C)P(=O)(N(C)C)N1CCCCCC1`, the growth inhibition is -8.2% in experiment [1]; -21.6% in experiment [2]; 0% in experiment [3]; -18.4% in experiment [4]; 3.4% in experiment [5]; -10.6% in experiment [6].

Regarding `[CH3][Sn]([CH3])([Cl])[S]CCN`, the growth inhibition in experiment [1] is 29.6%; in experiment [2], 32.5%; in experiment [3], -5.55%; in experiment [4], 1.25%; in experiment [5], -15.4%; in experiment [6], 18.6%.

In the case of `CN1CCOC(c2ccccc2)c2ccsc2CC1` (configuration not stated), the growth inhibition in experiment [1] is 17.2%; in experiment [2], -5%; in experiment [3], 35.2%; in experiment [4] it was 0%; in experiment [5] it was 9.4%; in experiment [6], 16.8%.

On to `CSCCC([NH-])C(=O)O.CSCCC([NH-])C(=O)O.[Cu+2]` (configuration not stated), for which the growth inhibition in experiment [1] was -18.1%; in experiment [2], 7.95%; in experiment [3], -9.2%; in experiment [4] it was -33.3%; in experiment [5], -13.1%; in experiment [6], -2.5%.

Take `Nc1nc(N)[nH]c(=O)n1`: the growth inhibition in experiment [1] was -20.1%; in experiment [2] it was -12.5%; in experiment [3] it was -39%; in experiment [4], -29.4%; in experiment [5], -36.4%; in experiment [6], -40%.

As for `O=P(c1ccccc1)(c1ccccc1)c1ccccc1.O=P(c1ccccc1)(c1ccccc1)c1ccccc1.O=P(c1ccccc1)(c1ccccc1)c1ccccc1.O=P(c1ccccc1)(c1ccccc1)c1ccccc1.[Co+2].[O-][Cl+3]([O-])([O-])O`, the growth inhibition was 22.7% in experiment [1]; 3.45% in experiment [2]; 17.9% in experiment [3]; 20.9% in experiment [4]; 13.8% in experiment [5]; 16.3% in experiment [6].

Take `CC(C)SP(=S)(SC(C)C)SC(C)C`: the growth inhibition in experiment [1] is 8%; in experiment [2], -10.1%; in experiment [3] it was 8.3%; in experiment [4], -20.4%; in experiment [5] it was 4.15%; in experiment [6], 17.1%.

On to `[Cl][Pt+2][Cl].c1ccc(CC2CC[N-]CC2)cc1.c1ccc(CC2CC[N-]CC2)cc1`, for which the growth inhibition in experiment [1] is -11.6%; in experiment [2], 1.1%; in experiment [3] it was 1.3%; in experiment [4], 2.35%; in experiment [5], 9.3%; in experiment [6] it was -3.6%.

Consider `CC(=O)CC(C)=O.CC(=O)CC(C)=O.[Mn]`, for which the growth inhibition in experiment [1] was 17.1%; in experiment [2] it was 1.05%; in experiment [3], 1.75%; in experiment [4] it was -42.2%; in experiment [5], -3.3%; in experiment [6], -2.5%.

As to `Cc1cc(C)[n+](CCc2ccccc2)c(C)c1`, the growth inhibition in experiment [1] was 5.15%; in experiment [2], 2.55%; in experiment [3] it was -3.25%; in experiment [4], -6.3%; in experiment [5] it was 2.4%; in experiment [6] it was 4.25%.

`Cc1nccn1-c1ccc(Cl)cc1N=Cc1ccc(N(CCCl)CCCl)cc1Cl`: the growth inhibition in experiment [1] is 38.4%; in experiment [2] it was 47.5%; in experiment [3] it was 68.5%; in experiment [4] it was 33.8%; in experiment [5], 43%; in experiment [6] it was 71.5% (active).

Turning to `CCCCOP(=S)(Nc1ccccc1)OCCCC`, the growth inhibition is 91% (active) in experiment [1]; 40.7% in experiment [2]; 81.8% (active) in experiment [3]; 42% in experiment [4]; 73.5% (active) in experiment [5]; 82.2% (active) in experiment [6].

With `O=C(O)CN(CCN(CC(=O)O)CC(=O)O)CC(=O)O.[Cl][Pd][Cl]`, the growth inhibition in experiment [1] is 41.7%; in experiment [2], 51.5%; in experiment [3] it was 48.2%; in experiment [4], 21.7%; in experiment [5] it was 44.6%; in experiment [6] it was 62%.

As for `CC(Cl)CN1COc2ccc3ccc4c(c3c2C1)CN(CC(C)Cl)CO4` (configuration not stated), the growth inhibition in experiment [1] is 29.1%; in experiment [2], 14.4%; in experiment [3], 28.4%; in experiment [4], -17.9%; in experiment [5] it was 6%; in experiment [6], 34.1%.

As for `CN1C[C@H]2[C@@H](C1=O)[C@H](c1ccccc1)ON2C`, the growth inhibition is -16.4% in experiment [1]; -55.2% in experiment [2]; -34% in experiment [3]; 13.6% in experiment [4]; 5.85% in experiment [5]; -1.85% in experiment [6].

With `O=C(O)C1C2Cc3ccccc3C21` (configuration not stated), the growth inhibition in experiment [1] was 18.1%; in experiment [2] it was 10.4%; in experiment [3], -8.35%; in experiment [4], -5.9%; in experiment [5], -20.3%; in experiment [6], -12.6%.

In the case of `c1ccc(C[P+]2(c3ccccc3)CCCCC2)cc1`, the growth inhibition in experiment [1] is -12.7%; in experiment [2], -1.05%; in experiment [3], -0.55%; in experiment [4], -22.6%; in experiment [5], -4.95%; in experiment [6], 3.1%.

Turning to `CCOC(=O)NP(=O)(Nc1ccccc1)Nc1ccccc1`, the growth inhibition was 21.2% in experiment [1]; -8.05% in experiment [2]; -3.5% in experiment [3]; 5.7% in experiment [4]; -5.1% in experiment [5]; -5% in experiment [6].

Consider `CC(=O)C(=O)c1ccccc1`, for which the growth inhibition is -14.6% in experiment [1]; 6.5% in experiment [2]; -0.45% in experiment [3]; -25.8% in experiment [4]; -19.7% in experiment [5]; -21.5% in experiment [6].

Turning to `NC(=O)/C=C/C(=O)O`, the growth inhibition was 19% in experiment [1]; 9.75% in experiment [2]; 10.5% in experiment [3]; -8.25% in experiment [4]; 11% in experiment [5]; 14% in experiment [6].

On to `NC(Cc1ccccc1)c1ccccc1` (configuration not stated), for which the growth inhibition is 3.15% and -1.6% in experiment [1]; -7.3% and -0.95% in experiment [2]; 0.3% and -16.8% in experiment [3]; -36% and -23.1% in experiment [4]; 5.35% and 1.75% in experiment [5]; 14.8% and -0.1% in experiment [6].

For `[Pd].[Pd].[S-]CC[S-].[S-]CC[S-].c1ccc([PH+](c2ccccc2)c2ccccc2)cc1.c1ccc([PH+](c2ccccc2)c2ccccc2)cc1`, the growth inhibition in experiment [1] is -4.9%; in experiment [2], 5.5%; in experiment [3], 8.9%; in experiment [4] it was -22.1%; in experiment [5], -2.35%; in experiment [6], 13.1%.

For `Nc1ccccc1Nc1ccccc1C(=O)[O-].Nc1ccccc1Nc1ccccc1C(=O)[O-].[Zn+2]`, the growth inhibition in experiment [1] is -19.2%; in experiment [2], -7%; in experiment [3], -15.2%; in experiment [4], 10.2%; in experiment [5], -29.4%; in experiment [6], -7.55%.

Take `O=S1(N2CC2)=NP(N2CC2)(N2CC2)=NP(N2CC2)(N2CC2)=N1` (configuration not stated): the growth inhibition was -20.9% in experiment [1]; -22.5% in experiment [2]; -16.8% in experiment [3]; 11.2% in experiment [4]; -33% in experiment [5]; -67.1% in experiment [6].

Take `CC1(C)C2CC[C@@]1(C)C(=O)C2Br` (some centres not stated): the growth inhibition in experiment [1] is 24.9%; in experiment [2] it was 25.6%; in experiment [3] it was -1.6%; in experiment [4], 7.55%; in experiment [5], 23.9%; in experiment [6], -8.7%.

Regarding `Cc1ccc(N)c(N)c1`, the growth inhibition was 18.6% and 6.85% in experiment [1]; -5% and -3.75% in experiment [2]; 9.3% and -3.35% in experiment [3]; 9.8% and 32.2% in experiment [4]; 7.75% and -7.95% in experiment [5]; 19% and 7.5% in experiment [6].

Consider `CC1(C)N=C(N)N=C(N)N1c1ccc(CCCCc2ccccc2S(=O)(=O)F)c(Cl)c1`, for which the growth inhibition was 99.5% (active) in experiment [1]; 99.7% (active) in experiment [2]; 99.7% (active) in experiment [3]; 99.4% (active) in experiment [4]; 99.5% (active) in experiment [5]; 99.7% (active) in experiment [6].

In the case of `c1ccc2c(c1)cc1ccc3cccc4ccc2c1c34`, the growth inhibition is -6.9% in experiment [1]; -14.9% in experiment [2]; 7.15% in experiment [3]; 15.5% in experiment [4]; 14.4% in experiment [5]; 9.9% in experiment [6].

`CCCCCCOC(=O)c1ccccc1C(=O)OCCCCCC`: the growth inhibition is -13.2% in experiment [1]; -1.75% in experiment [2]; -27.9% in experiment [3]; -12.5% in experiment [4]; -45.2% in experiment [5]; -2.8% in experiment [6].

In the case of `CN1CCC2(CC1)c1ccccc1-c1ccccc12`, the growth inhibition in experiment [1] is -7.7%; in experiment [2], -20.6%; in experiment [3] it was -2.6%; in experiment [4] it was -25%; in experiment [5], -12.7%; in experiment [6] it was -38.7%.

As to `CN(C)CCC(O)c1c[nH]c2ccccc12` (configuration not stated), the growth inhibition in experiment [1] was 6%; in experiment [2], 1%; in experiment [3], -4.1%; in experiment [4], -5.15%; in experiment [5], 1.15%; in experiment [6] it was 1.15%.

With `C(#CCN1CCCCCC1)CN1CCCCCC1`, the growth inhibition in experiment [1] is 0.55%; in experiment [2], -9.8%; in experiment [3], 0.05%; in experiment [4] it was -8.85%; in experiment [5] it was -14.1%; in experiment [6], -2.7%.
